The record followed here is PubChem BioAssay (EPA / NIEHS).

SMILES strings stand for the structures. Activity calls are given as the source filed them. Rule for the calls: active = hit-call score of the fitted dose curve at least 0.9, where 1 is the maximum; inactive = score below 0.9.

A short description of the assay: ATG_CMV_CIS: Attagene CIS-FACTORIAL HepG2 Assay for human CMV (Internal Marker) (AID 2282928).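 Note: endpoint acts as a background internal control marker rather than a target.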 To be noted: HepG2 CMV promoter reporter, transcription factor profiling; actives raise or lower the signal. As for the experimental part:
ATG_CIS is a cell-based, multiplexed-readout assay that uses HepG2, a human liver cell line, with measurements taken at 24 hours after chemical dosing in a 24-well plate.ATG_CMV_CIS is one of 52 assay component(s) measured or calculated from the ATG_CIS assay. It is designed to make measurements of mRNA induction, a form of inducible reporter, as detected with fluorescence intensity signals by Reverse transcription polymerase chain reaction (RT-PCR) and Capillary electrophoresis technology.Data from the assay component ATG_CMV_CIS was analyzed into 1 assay endpoint. This assay endpoint, ATG_CMV_CIS, was analyzed with bidirectional fitting relative to DMSO as the negative control and baseline of activity. Using a type of inducible reporter, measures of mRNA for gain or loss-of-signal activity can be used to understand the background control at the transcription factor-level as they relate to the gene . Furthermore, this assay endpoint can be referred to as a secondary readout, because this assay has produced multiple assay endpoints where this one serves a background control function. To generalize the intended target to other relatable targets, this assay endpoint is annotated to the background measurement intended target family, where the subfamily is internal marker.
Human liver HepG2 cells are transiently transfected with multiple reporter transcription units (MRTUs) in 6-well plates using FuGene 6 reagent (Roche; 3 ml FuGene/1 mg DNA). The MRTU constructs are regulated by a cis-regulating element (promoter). […] A major difference between the CIS and TRANS system is that in CIS activities of endogenous TFs are measured, whereas the TRANS assay evaluates changes in activities of exogenous, chimeric NR-Gal4 proteins. […] At the end of 24 hour incubation, total RNA was isolated using TriZol reagent (Invitrogen). The isolated RNA is then reverse-transcribed using oligo(dT) primer and Mo-MLV reverse transcriptase (Invitrogen) with DNAse I (Ambion) treatment for 30 min. The one-tenth of the produced cDNA was amplified by PCR using Taq DNA polymerase (Invitrogen) and two reporter sequence-specific primers. The PCR products were fluorescently labeled by primer extension with 6-arboxyfluorescein (6-FAM) 5'-labeled reporter sequence-specific primer (2 min at 95 C, 20 s at 68 C and 10 min at 72 C) and these products were digested with 5U of HpaI (New England Biolabs) for 2h at 37 C. The fragments were purified using Qiaquick PCR columns (Qiagen), analyzed on an ABI 3130xL genetic analyzer (Applied Biosystems) with peak positions identified by using a set of X-rhodamine (ROX)-labeled MapMarker1000 molecular weight standards (BioVentures). The raw capillary electrophoresis data was processed using Attagraph software (Attagene).
For the molecule `CC(C)(Cl)Cl`, the molecule was called inactive. The same measure, in the same setting: in the case of `CCCCCCC1CCOC1=O` (stereo not given) it was “inactive”; in that of `C=Cc1cccc(CCl)c1`, “inactive”; in that of `O=S(=O)(O)OOS(=O)(=O)O`, “inactive”. On to `O=C1C(Cl)=C(Cl)C(=O)C(Cl)=C1Cl`, for which the molecule was classed as inactive. The same measure, in the same setting: as for `[Cl][Sb]([Cl])[Cl]`, the entry is “inactive”. `O=[N+]([O-])c1cc([N+](=O)[O-])c2ccccc2c1`: the AC50 is 23.5 µM (active).

Consider `CC=Cc1ccc2c(c1)OCO2`, for which the molecule was classed as inactive. As to `CCCC=NO`, the molecule was called inactive.

As to `C=CC(=O)OC`, the outcome was inactive. Still for that read-out and setting: as for `C[N+](=O)[O-]`, the entry is “inactive”; as for `CCCCOP(=O)(O)OCCCC`, “inactive”. On to `CCCCCCCCCCCC#N`, for which the AC50 was 103 µM (active). As to `Nc1ccccc1`, the result was inactive. On the same count and under the same terms, as for `CCCCCc1cc(O)cc(O)c1`, the entry is “inactive”. With `O=[N+]([O-])O`, the call was inactive. Consider `COC(=O)c1ccccc1S(=O)(=O)NC(=O)Nc1nc(C)cc(C)n1`, for which the result was inactive. For `O=C(O)CCCc1ccc(N(CCCl)CCCl)cc1`, the molecule was classed as inactive. Still for that read-out and setting: as for `CNC(=N[N+](=O)[O-])NCC1CCOC1` (stereo not given), the entry is “inactive”; as for `C=CCc1ccc(OC(=O)Cc2ccccc2)c(OC)c1`, “inactive”. Take `c1cc(OCC2CO2)ccc1Cc1ccc(OCC2CO2)cc1` (stereo not given): the AC50 is 49.6 µM (active). Turning to `C=CCO`, the molecule was called inactive. With `CCCCCCCCCCCCCCCC[N+](C)(C)C`, the AC50 is 48.9 µM (active). As for `NNc1ccccc1`, the molecule was classed as inactive.

In the case of `O=C1C=CC(=O)C=C1`, the call was inactive. Still for that read-out and setting: as for `COc1ncc(F)c2nc(S(=O)(=O)Nc3c(F)cccc3F)nn12`, the entry is “inactive”.

`[Cl-].[Cl-].[Cl-].[Yb+3]`: the outcome was inactive. `CC(Cc1ccc(C(C)(C)C)cc1)CN1C[C@@H](C)O[C@@H](C)C1` (stereo not given in full): the AC50 was 38.6 µM (active). `COc1cc(OC)nc(Oc2cccc(Oc3nc(OC)cc(OC)n3)c2C(=O)O)n1`: the outcome was inactive.

As for `O=[N+]([O-])O.O=[N+]([O-])O.[Cd]`, the AC50 was 0.873 µM (active). In the case of `CCCCNP(N)(N)=S`, the molecule was classed as inactive. On the same count and under the same terms, as for `CCc1cccc(C)c1N(C(=O)CCl)[C@@H](C)COC`, the entry is “inactive”. Still for that read-out and setting: in the case of `C[N+](C)(C)CC(=O)[O-]` it was “inactive”; in that of `CCC(C)(C)O`, “inactive”. As to `C=CCN(CC=C)C(=O)C(Cl)Cl`, the call was inactive. On the same count and under the same terms, in the case of `BrCBr` it was “inactive”. As for `SCc1ccco1`, the AC50 was 62.8 µM (active). For `CC1OC(C)OC(C)O1` (stereo not given), the outcome was inactive. The same measure, in the same setting: in the case of `CC(C)(O)C#N` it was “inactive”. Consider `CC(C)CCCCCCCOP(=O)(Oc1ccccc1)Oc1ccccc1`, for which the AC50 is 55.6 µM (active).
